Here are results for 14 compounds from PubChem BioAssay (NCI).

This is part of a sample that, as a whole, favours compounds with a hit. Of some 83,000 tested, about 20% had one in any assay.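 Values shown are percent growth following 48 h exposure of cells in 96-well plates to a single concentration of compound; below 10 was considered active.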 Unmarked numbers belong to inactive results. The source made the active and inactive calls.

Among the test systems are HCT-15 colon; HT29 colon; SNB-75 CNS; SNB-19 CNS; U251 CNS; PC-3 prostate; SK-MEL-5 melanoma; UACC-62 melanoma; LOX IMVI melanoma; SK-MEL-28 melanoma.
Common to all, as to experiment: NCI-60 one-dose screen, 48 h (100 = growth as untreated, 0 = no growth, -100 = all killed)
Common to all, as to details: 10 µM unless noted

As to `COC(=O)Nc1nc2ccc(C(=O)C3CC3)cc2[nH]1`, the growth in the test with HCT-15 colon is -1.31% (active); in the test with HT29 colon it was 1.32% (active); in the test on SNB-75 CNS, 9.46% (active); with SNB-19 CNS it was 13.5%; with U251 CNS, 12.8%; with PC-3 prostate, 14.7%. For the same compound, the growth with SK-MEL-5 melanoma was 8.13% (active); with UACC-62 melanoma it was 30.3%; in the test with LOX IMVI melanoma, 34.7%; in the test with SK-MEL-28 melanoma it was 49%.
On to `O=C(O)c1ccccc1C(=O)Nc1ccc(Cl)cc1`, for which the growth in the test with HCT-15 colon is 98.5%; with HT29 colon, 104%; in the test on SNB-75 CNS, 95.8%; in the test on SNB-19 CNS, 102%; in the test on U251 CNS, 89.9%; with PC-3 prostate, 96.6%. Also, the growth in the test with SK-MEL-5 melanoma was 93.9%; in the test with UACC-62 melanoma, 48.8%; in the test on LOX IMVI melanoma, 63.8%; in the test with SK-MEL-28 melanoma, 96.7%.
As to `CCOC(=O)c1ccc(NC(=O)CCCN(CC)CC)cc1`, the growth in the test on HCT-15 colon was 105%; in the test with HT29 colon, 88.6%; in the test with SNB-75 CNS it was 106%; in the test on SNB-19 CNS, 111%; in the test on U251 CNS, 98.2%; in the test with PC-3 prostate, 78.3%. Further, the growth with SK-MEL-5 melanoma was 110%; in the test on UACC-62 melanoma, 104%; with LOX IMVI melanoma, 97.7%; in the test with SK-MEL-28 melanoma it was 109%.
Take `COc1cccc(-c2cnco2)c1OCc1c(C)c(COc2c(OC)cccc2-c2cnco2)c(C)c(COc2c(OC)cccc2-c2cnco2)c1C`: the growth was 89.6% with HCT-15 colon; 32.7% with HT29 colon; 13% with SNB-75 CNS; 67.4% with SNB-19 CNS; 40% with U251 CNS; 71.3% in the test on PC-3 prostate. In addition, the growth was 45.3% in the test with SK-MEL-5 melanoma, 42.2% in the test on UACC-62 melanoma, 45.6% in the test on LOX IMVI melanoma and 55.7% in the test on SK-MEL-28 melanoma.
As for `CCn1nc(C#Cc2c(C)ccc3c(Nc4ccc(Cl)cc4)nccc23)c2c(N)ncnc21`, the growth in the test with HCT-15 colon is 23.3%; with HT29 colon it was 2.98% (active); in the test with SNB-75 CNS, -8.46% (active); in the test on SNB-19 CNS, 9% (active); in the test on U251 CNS, 26%; in the test with PC-3 prostate it was 18.9%. The growth in the test with SK-MEL-5 melanoma is -43.9% (active); with UACC-62 melanoma, -4.21% (active); with LOX IMVI melanoma it was 11.3%; with SK-MEL-28 melanoma it was 0.371% (active).
Regarding `CCCc1cc(=O)oc2c3c(c4c(c12)OC(C)(C)C=C4)O[C@@H](C)[C@H](C)C3=O`, the growth in the test with HCT-15 colon is 98.1%; in the test on HT29 colon, 41%; with SNB-75 CNS it was 87.7%; in the test on SNB-19 CNS, 93.6%; with U251 CNS it was 65.7%; in the test with PC-3 prostate, 40.7%. Also, the growth with SK-MEL-5 melanoma was 32.1%; in the test on UACC-62 melanoma, 66%; in the test on LOX IMVI melanoma it was 81.2%.
For `CC(C)CCC[C@@H](C)[C@H]1CCC2C3=CCC4C(=O)C=CC(=O)C4C3CC[C@@]21C` (some centres undefined), the growth was 3.29% (active) in the test on HCT-15 colon; 11.3% in the test on HT29 colon; 7.34% (active) in the test on SNB-75 CNS; 38.2% in the test with SNB-19 CNS; 11.5% in the test on U251 CNS; 9.01% (active) in the test with PC-3 prostate. Moreover, the growth in the test with SK-MEL-5 melanoma is -48.5% (active); with UACC-62 melanoma, 28.7%; in the test on LOX IMVI melanoma, -43.4% (active); in the test on SK-MEL-28 melanoma it was 41.9%.
`CS(=O)(=O)c1ccc(-c2[nH]c3ccc(F)cc3c2/C=N/NC(N)=S)cc1`: the growth was 20.4% in the test on HCT-15 colon; 3.14% (active) with HT29 colon; 22.4% in the test with SNB-75 CNS; 15.6% with SNB-19 CNS; 15.5% in the test with U251 CNS; 19.1% in the test on PC-3 prostate. The growth with SK-MEL-5 melanoma is 17.3%; with UACC-62 melanoma, 14.7%; in the test on LOX IMVI melanoma it was 30.1%; with SK-MEL-28 melanoma it was 39.5%.
For `CCOC(=O)C1=C(C)NC(SCc2nnc(-c3ccc(Cl)cc3)o2)=NC1c1ccc(Cl)cc1Cl` (centres undefined), the growth is 55.3% in the test on HCT-15 colon; 53.1% in the test on HT29 colon; 84.1% in the test on SNB-75 CNS; 72.9% with SNB-19 CNS; 65.3% in the test with U251 CNS; 45.1% with PC-3 prostate. Besides, the growth with SK-MEL-5 melanoma was 80.3%; with UACC-62 melanoma it was 51.6%; in the test with LOX IMVI melanoma it was 58.3%; with SK-MEL-28 melanoma it was 101%.
For the compound `Cc1nc(Nc2ccc(NC(=S)Nc3ccccc3)cc2)nc2nc(Nc3ccc(S(=O)(=O)O)cc3)[nH]c(=O)c12`, the growth in the test on HCT-15 colon is 127%; in the test on HT29 colon it was 145%; with SNB-75 CNS, 128%; in the test on SNB-19 CNS, 96.2%; with U251 CNS it was 110%; in the test with PC-3 prostate it was 99.5%. In addition, the growth in the test with SK-MEL-5 melanoma was 117%; in the test on UACC-62 melanoma, 105%; in the test on LOX IMVI melanoma it was 109%; with SK-MEL-28 melanoma, 125%.
Turning to `Cl.Fc1c[c-]c(-c2ccccn2)c(F)c1.[Pt].c1ccc([PH+](C[PH+](c2ccccc2)c2ccccc2)c2ccccc2)cc1`, the growth with HCT-15 colon was -80.1% (active); in the test on HT29 colon, -64.7% (active); with SNB-75 CNS, -95.5% (active); in the test on SNB-19 CNS, -88.9% (active); in the test on U251 CNS, -77.1% (active); in the test with PC-3 prostate it was -57.7% (active). Besides, the growth in the test with SK-MEL-5 melanoma was -98.2% (active); with UACC-62 melanoma, -82.3% (active); in the test with LOX IMVI melanoma, -88.9% (active); in the test on SK-MEL-28 melanoma, -92.5% (active).
Turning to `C=C1C(=O)O[C@H]2[C@H]1CC/C(COC(=O)NCc1ccc(Cn3c(=O)sn(CCCCl)c3=O)cc1)=C\CC[C@@]1(C)O[C@@H]21`, the growth was 8.02% (active) in the test with HCT-15 colon; -30.2% (active) in the test on HT29 colon; 70.2% in the test on SNB-75 CNS; 76.1% with SNB-19 CNS; 57.7% in the test on U251 CNS; 67.1% in the test with PC-3 prostate. Besides, the growth is 42.5% in the test on SK-MEL-5 melanoma, 26.8% in the test on UACC-62 melanoma, -48.2% (active) in the test with LOX IMVI melanoma and 28.1% with SK-MEL-28 melanoma.
In the case of `O=[N+]([O-])c1ccc2[nH]cc(-c3c4ccsc4cc4[nH]c5ccc([N+](=O)[O-])cc5c34)c2c1`, the growth in the test with HCT-15 colon is 11.3%; in the test with HT29 colon, -14.5% (active); with SNB-75 CNS it was -24.3% (active); in the test on SNB-19 CNS, 13.4%; in the test with U251 CNS, 6.49% (active); in the test with PC-3 prostate, 9.2% (active). The growth in the test on SK-MEL-5 melanoma was -7.86% (active); with UACC-62 melanoma, 14.5%; with LOX IMVI melanoma, 0.522% (active); in the test with SK-MEL-28 melanoma it was 27.1%.
Consider `COc1cc(C(=O)/C=C/c2c(C(F)(F)F)nc3ccccn23)cc(OC)c1OC`, for which the growth in the test on HCT-15 colon was -44.2% (active); in the test on HT29 colon, -56.5% (active); in the test on SNB-75 CNS it was 1.22% (active); in the test on SNB-19 CNS it was 14.6%; in the test on U251 CNS it was -60.2% (active); in the test on PC-3 prostate it was 7.45% (active). For the same compound, the growth with SK-MEL-5 melanoma is -95.2% (active); in the test with UACC-62 melanoma it was -75.6% (active); in the test on LOX IMVI melanoma, -79.8% (active); with SK-MEL-28 melanoma, -65.2% (active).
